# Among all 1,200 compounds or so, about 360 (30%) were called active. How the calls were made is not given here. Not all results are given here. Entries with a potency or affinity are not part of this list.
# Experiment: bacterial growth inhibition, dose response, counter-screen, BacTiter-Glo luminescence, cherry-picked samples (AID 504843);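 further: growth measured after 8 h incubation at 30 °C; 0% = median of sample compound wells and -100% = antibiotic control wells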
# Conditions: BacTiter-Glo ATP luminescence; series mostly up to 15 µM; activity change, negative = inhibition: at the top concentration
row,SMILES,"activity change, negative = inhibition"
1,COc1ccc(C(=O)OC(C)CN2CCN(C)CC2)cc1 (stereo not given),-6.2% (inactive)
2,CC(=O)c1ccc(NC(=O)CSc2nc(N3CCOCC3)nc(N3CCOCC3)n2)cc1,-8.88% (inactive)
3,NC(=O)C1CCN(C(=O)CSc2nc3ccccc3o2)CC1,-10.7% (inactive)
4,COc1ccc(C2OC(=O)CC2C(=O)NCc2ccc(F)cc2)cc1OC (stereo not given),11.5% (inactive)
5,CCCCNC(=O)NNC(=O)c1ccc(F)cc1,17.9% (inactive)
6,CCOC(=O)N1CCN(c2ccc(C(=O)CC)cc2F)CC1,1.6% (inactive)
7,O=C(O)Cn1cc(C(=S)N2CCOCC2)c2ccccc21,1.11% (inactive)
8,O=C(NC(=S)N1CCc2ccccc21)c1ccccc1Cl,3.89% (inactive)
9,COCCn1c(=NC(=O)c2ccc3c(c2)OCCO3)sc2cc(S(N)(=O)=O)ccc21,12.3% (inactive)
10,CCOC(=O)C1=C(C)c2ccccc2OC1(C(=O)OCC)C(C)C (stereo not given),12% (inactive)
11,CCOc1ccc(S(=O)(=O)Nc2cc(Cl)ccc2O)cc1,0.342% (inactive)
12,Cc1ccc(NC(=O)CCCc2nc3ccccc3s2)c(O)c1,-5.14% (inactive)
13,O=C(COc1ccc2c3c(c(=O)oc2c1)CCCC3)NCCCn1ccnc1,-22.2% (inactive)
14,O=C(N/N=C/c1cn(-c2cccs2)nc1-c1ccccc1)c1ccccc1O,13.5% (inactive)
15,Oc1c(Cl)cc(Cl)cc1C1Nc2ccccc2-n2cccc21 (stereo not given),-4.71% (inactive)
16,COc1ccc(N(C2=NCCCS2)S(=O)(=O)c2ccc(C(C)(C)C)cc2)cc1,-5% (inactive)
17,Cc1cc(C(=O)CN2C(=O)C3CC=CCC3C2=O)c(C)n1-c1ccccc1 (stereo not given),12.8% (inactive)
18,C=C(C)CSc1nnc(-c2ccc(OC)c(OC)c2)n1N,9.53% (inactive)
19,CCCCC1C(=O)N(c2ccccc2)N(c2ccc(O)cc2)C1=O (stereo not given),16.9% (inactive)
20,CCCCOc1ccc(C2CC(=O)N(C)C2=O)cc1 (stereo not given),12.5% (inactive)
21,CO[C@H]1/C=C/O[C@@]2(C)Oc3c(C)c(O)c4c(O)c(c5c(c4c3C2=O)NC2(CCN(CC(C)C)CC2)N=5)=NC(=O)/C(C)=C\C=C\[C@H](C)[C@H](O)[C@@H](C)[C@@H](O)[C@@H](C)[C@H](OC(C)=O)[C@@H]1C,13.9% (inactive)
22,CCc1cccc(CC)c1NC(=S)NCC(c1cccnc1)N(C)C (stereo not given),-1.21% (inactive)
23,CCCCNC(=O)COC(=O)CCC(=O)c1cccs1,-2.41% (inactive)
24,O=C(CCCn1c(=O)[nH]c2ccsc2c1=O)N1CCCCC1,-13.5% (inactive)
25,Cc1n[nH]c(=O)nc1N1CCc2ccccc2C1,-11.8% (inactive)
26,CCOc1nc(Nc2ccc(OC)c(Cl)c2)nc(OCC)n1,-13.6% (inactive)
27,CC1=NN(c2ccccc2)C(=O)C1c1ccccc1 (stereo not given),-7.25% (inactive)
28,Cc1ccc(OC(=O)c2cc(=O)c3ccccc3o2)cc1,11.8% (inactive)
29,COc1cccc(-c2nn3c(-c4ccccn4)nnc3s2)c1,-8.38% (inactive)
30,Clc1ccc(-c2nnc3c4ccccc4nc(N4CCOCC4)n23)cc1Cl,4.28% (inactive)

# Source: PubChem BioAssay AID504843 (Broad Institute, 2011)
